Structures are written as SMILES. Inconclusive results are not listed. Calls of active or inactive are those of the source. The call rests on the fitted dose curve; in most records, active means well fitted curve in the direction sought with a large enough effect; inconclusive means small, poorly fitted or top-dose-only effect, or another doubt; inactive means no such curve, though single readings can be large; an effect the other way counts as inactive or inconclusive.

For test [1], the system named is Nanoluciferase (engineered Oplophorus gracilirostris luciferase). In words: Primary Nanoluciferase (NLuc) qHTS assay for identification of artifact compounds. (AID 1845222).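 Further: NLuc secreted into diluted conditioned medium of S16 cells; 0% = DMSO and -100% = no enzyme.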 In a few lines: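 NLuc from S16 cell medium (1:55) plus test compounds, 15 min, room temperature. Luminescence after Nano-Glo (1:100) addition, 5 min.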
Background: In qHTS, concentration-response curves come from the screen itself.

Test [2] is described as follows: Primary redox qHTS assay for identification of artifact compounds. (AID 1845223). In a few lines: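 Amplex Red (25 uM) and HRP (250 mU/mL) in HBSS, with compounds for 15 min, then 250 uM DTT for 30 min, room temperature, dark. Fluorescence 525/598 nm read; normalized to DMSO and 10 uM DA3003; Hill fit.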
A short description of test [3]: Quantitative High-Throughput drug screen in 47 multiple myeloma cell lines against the NCATS MIPE library collection: FR4_PLB cell viability assay (AID 1918924; further: nearly all actives have a fitted effect of over 35% in size; further: potency means the concentration at half of the fitted maximal effect). The gist of the method: (§1)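 Luminescent ATP measurement with CellTiter-Glo gives viability, scaled between DMSO-only wells (100%) and media-only wells (0%). Cells, 500 per well, faced library compounds for 48 hours at 37C.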

Test [4] can be described thus: Quantitative High-Throughput drug screen in 47 multiple myeloma cell lines against the NCATS MIPE library collection: EJM_DSMZ cell viability assay (AID 1918926; further: nearly all actives have a fitted effect of over 30% in size; further: potency means the concentration at half of the fitted maximal effect). The gist of the method:
(§2)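 Myeloma cell lines, 500 cells per well, exposed to MIPE 4.0 library compounds for 48 h at 37C, 5% CO2. Viability from ATP by CellTiter-Glo luminescence; normalised to DMSO (100%) and media-only (0%) wells.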

A short description of test [5]: Quantitative High-Throughput drug screen in 47 multiple myeloma cell lines against the NCATS MIPE library collection: ARD_JJKsccE7 cell viability assay (AID 1918929; further: potency means the concentration at half of the fitted maximal effect). In a few lines: as §2
Test [6] can be described thus: Quantitative High-Throughput drug screen in 47 multiple myeloma cell lines against the NCATS MIPE library collection: Karpas620_DSMZ cell viability assay (AID 1918959). Further: nearly all actives have a fitted effect of over 30% in size. Further: potency means the concentration at half of the fitted maximal effect. The gist of the method: as §1
Test [7] can be described thus: Quantitative High-Throughput drug screen in 47 multiple myeloma cell lines against the NCATS MIPE library collection: KMM1_JCRB cell viability assay (AID 1918960). Further: nearly all actives have a fitted effect of over 30% in size. Further: potency means the concentration at half of the fitted maximal effect.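 On viability (% of DMSO): 100% = DMSO-treated cells and 0% = medium-only wells.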 In a few lines:
(§3)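 Luminescence from CellTiter-Glo, taken after 5 min at room temperature, reports cellular ATP as viability. Cells (500 per well) had been treated 48 h at 37 °C with MIPE 4.0 compounds, scaled between DMSO and medium-only controls.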

The nature of test [8]: Quantitative High-Throughput drug screen in 47 multiple myeloma cell lines against the NCATS MIPE library collection: KHM11_PLB cell viability assay (AID 1918962). Further: nearly all actives have a fitted effect of over 35% in size. Further: potency means the concentration at half of the fitted maximal effect. In a few lines: as §1
Test [9] in a line: Quantitative High-Throughput drug screen in 47 multiple myeloma cell lines against the NCATS MIPE library collection: JIM3_ECACC cell viability assay (AID 1918963; further: nearly all actives have a fitted effect of over 35% in size; further: potency means the concentration at half of the fitted maximal effect). In a few lines:
as §1

The nature of test [10]: Quantitative High-Throughput drug screen in 47 multiple myeloma cell lines against the NCATS MIPE library collection: Delta47_JCRB cell viability assay (AID 1918925; further: nearly all actives have a fitted effect of over 45% in size; further: potency means the concentration at half of the fitted maximal effect). The gist of the method:
as §2

Test [11] is described as follows: Quantitative High-Throughput drug screen in 47 multiple myeloma cell lines against the NCATS MIPE library collection: AMO1_DSMZ cell viability assay (AID 1918927; further: nearly all actives have a fitted effect of over 30% in size; further: potency means the concentration at half of the fitted maximal effect). The gist of the method: as §2
The nature of test [12]: Quantitative High-Throughput drug screen in 47 multiple myeloma cell lines against the NCATS MIPE library collection: ARP1_JJKsccF8 cell viability assay (AID 1918928; further: nearly all actives have a fitted effect of over 40% in size; further: potency means the concentration at half of the fitted maximal effect). The gist of the method: as §3
Test [13] can be described thus: Quantitative High-Throughput drug screen in 47 multiple myeloma cell lines against the NCATS MIPE library collection: Karpas417_ECACC cell viability assay (AID 1918961). Further: potency means the concentration at half of the fitted maximal effect. The conditions noted are these: Karpas417 myeloma viability, CellTiter-Glo ATP luminescence, 48 h; viability (% of DMSO): at 45.8 µM (top of the series). In a few lines: (§4)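 Steps: seed 500 cells per well; pin-transfer MIPE 4.0 library; incubate 48 h at 37C, 5% CO2, humidified; add CellTiter-Glo, 5 min room temperature; read luminescence.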

Test [14] can be described thus: Quantitative High-Throughput drug screen in 47 multiple myeloma cell lines against the NCATS MIPE library collection: JIM1_ECACC cell viability assay (AID 1918964; further: potency means the concentration at half of the fitted maximal effect). The gist of the method:
as §2

A short description of test [15]: Quantitative High-Throughput drug screen in 47 multiple myeloma cell lines against the NCATS MIPE library collection: INA6_PLB cell viability assay (AID 1918965; further: nearly all actives have a fitted effect of over 55% in size; further: potency means the concentration at half of the fitted maximal effect). The gist of the method:
as §4

Test [16] in a line: Quantitative High-Throughput drug screen in 47 multiple myeloma cell lines against the NCATS MIPE library collection: H1112_PLB cell viability assay (AID 1918967; further: nearly all actives have a fitted effect of over 30% in size; further: potency means the concentration at half of the fitted maximal effect). In a few lines:
as §2

The nature of test [17]: Quantitative High-Throughput drug screen in 47 multiple myeloma cell lines against the NCATS MIPE library collection: Karpas25_ECACC cell viability assay (AID 1918968; further: nearly all actives have a fitted effect of over 35% in size; further: potency means the concentration at half of the fitted maximal effect). In a few lines: as §2
Test [18] can be described thus: Quantitative High-Throughput drug screen in 47 multiple myeloma cell lines against the NCATS MIPE library collection: KMS27_JCRB cell viability assay (AID 1918970). Further: nearly all actives have a fitted effect of over 30% in size. Further: potency means the concentration at half of the fitted maximal effect. In a few lines:
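Each line is seeded at 500 cells per well and treated with library compounds for 48 hours under 37 °C, 5% CO2. CellTiter-Glo is then added for 5 min at room temperature before median relative luminescence is recorded.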

A short description of test [19]: Quantitative High-Throughput drug screen in 47 multiple myeloma cell lines against the NCATS MIPE library collection: KMS12BM_JCRB cell viability assay (AID 1918971). Further: nearly all actives have a fitted effect of over 35% in size. Further: potency means the concentration at half of the fitted maximal effect. In a few lines: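 CellTiter-Glo luminescence (ATP) after 48 h compound exposure, 37C/5% CO2; 500 cells/well; MIPE 4.0 approved/investigational drugs pinned in; DMSO = 100%, media only = 0% viability.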

The nature of test [20]: Quantitative High-Throughput drug screen in 47 multiple myeloma cell lines against the NCATS MIPE library collection: JJN3_DSMZ cell viability assay (AID 1918966; further: potency means the concentration at half of the fitted maximal effect; nearly all actives have a fitted effect of over 50% in size). In a few lines:
as §2

In the case of `O=C(N[C@H]1CN2CCC1CC2)c1ccc(Cl)cc1`, the outcome in [1] and in test [2] was inactive. Further, the Potency result in test [3], in test [4], in [5], in [6], in [7] and in [8] was “inactive” throughout. Also, the Potency entry in test [9] is “inactive”.
As to `CC(=O)NCCc1c[nH]c2ccccc12`, the outcome in [1] and in [2] was inactive.
On to `C/C=C(/C)C(=O)O[C@H]1C(C)=C2[C@H]([C@@H]1OC(=O)CCCCCCC)[C@@](C)(OC(C)=O)C[C@H](OC(=O)CCC)[C@@]1(O)[C@H]2OC(=O)[C@@]1(C)O`, for which the result in [1] and in test [2] was inactive.
Turning to `O=c1[nH]c2ccc(Cl)cc2c(N[C@@H]2CN3CCC2CC3)c1-c1nc2ccccc2[nH]1`, the outcome in test [1] and in test [2] was inactive. For the same molecule, the Potency was 74.3 nM (active) in test [3]; 93.5 nM (active) in test [10]; 418 nM (active) in [4]; 74.3 nM (active) in test [11]; 2640 nM (active) in test [12]; 935 nM (active) in test [5]. The Potency was 5900 nM (active) in test [6]; 46.9 nM (active) in test [7]; 332 nM (active) in test [13]; 235 nM (active) in test [8]; 74.3 nM (active) in test [9]; 41.8 nM (active) in [14]. For the same molecule, the Potency in [15] was 33.2 nM (active); in test [16], 418 nM (active); in test [17], 235 nM (active); in test [18], 187 nM (active); in test [19], 1660 nM (active).
With `CC(C)(O)C=CC(=O)[C@](C)(O)[C@H]1[C@H](O)C[C@]2(C)[C@@H]3CC=C4[C@@H](C=C(O)C(=O)C4(C)C)[C@]3(C)C(=O)C[C@@]12C`, the Potency in test [3] was 46.9 nM (active); in test [10], 16.6 nM (active); in test [4], 8.3 nM (active); in [11] it was 41.8 nM (active); in test [12], 66.2 nM (active); in test [5], 296 nM (active). Further, the Potency was 418 nM (active) in test [6]; 59 nM (active) in [7]; 8.3 nM (active) in test [13]; 41.8 nM (active) in test [8]; 105 nM (active) in test [9]; 14.8 nM (active) in test [14]. The Potency in test [15] is 14.8 nM (active); in [20] it was 37.2 nM (active); in test [16], 2090 nM (active); in test [17] it was 29.6 nM (active); in test [18], 20.9 nM (active).
Regarding `CC(C)(C)NC[C@H](O)c1ccc(O)cc1Cl`, the result in [1] and in [2] was inactive.
For `CCN1CCN(C(=O)Cc2ccc(Nc3ncc(F)c(Nc4ccc(C(=O)Nc5ccccc5Cl)cc4)n3)cc2)CC1`, the molecule was classed as inactive in [1] and in [2]. Further, the Potency in test [3] was 3720 nM (active); in [10] it was 1320 nM (active); in [4] it was 8330 nM (active); in test [11], 1050 nM (active); in [12], 3720 nM (active); in [5] it was 743 nM (active). Also, the Potency in test [6] is 1870 nM (active); in test [7], 2640 nM (active); in test [13], 2960 nM (active); in [8], 2350 nM (active); in test [9], 3720 nM (active); in [14] it was 2090 nM (active). The Potency in test [15] is 935 nM (active); in test [16], 6620 nM (active); in test [17] it was 2350 nM (active); in test [18], 2960 nM (active).
As to `COc1ccc(N(C(=O)Oc2c(C)cccc2C)c2ccnc(Nc3ccc(N4CCN(C)CC4)cc3)n2)c(OC)c1`, the molecule was called inactive in [1] and in [2]. For the same molecule, the Potency in test [3] was 2640 nM (active); in test [10], 4180 nM (active); in [4], 743 nM (active); in test [11], 1480 nM (active); in test [5], 7430 nM (active); in test [6] it was 2640 nM (active). Further, the Potency in test [7] is 2960 nM (active); in test [14], 2640 nM (active); in test [15], 1480 nM (active); in test [20], 18700 nM (active); in test [16], 372 nM (active); in test [18] it was 2960 nM (active).
Regarding `CC(C)[C@]12O[C@@H]1[C@@H]1O[C@]13[C@]1(O[C@H]1C[C@@H]1C4=C(CC[C@@]13C)C(=O)OC4)[C@H]2O`, the Potency result in test [3], in test [10], in test [4], in [11], in [12] and in test [5] was “inactive” in each case. In addition, the Potency entry in test [6], in [7], in test [13], in [8], in test [9] and in test [14] was “inactive” throughout. In addition, the Potency entry in test [15], in [16], in [18] and in test [19] was “inactive” throughout.
Consider `COc1cccc2c1[C@]13CCN(CC4CC4)[C@H](C2)[C@]1(OC)CCC(=O)C3`, for which the Potency result in test [3], in [10], in [4], in [11], in test [12] and in [5] was “inactive” throughout. For the same molecule, the Potency entry in test [6], in test [7], in test [8], in test [9], in [15] and in test [16] was “inactive” in each case. The Potency result in [17] and in test [18] was “inactive” each time. Also, in test [13], the viability (% of DMSO) was 89.4% (active).
On to `Cc1[nH]nc2ccc(-c3cncc(OC[C@@H](N)Cc4c[nH]c5ccccc45)c3)cc12`, for which the call in test [1] and in [2] was inactive. In addition, the Potency in test [3] is 833 nM (active); in test [10], 209 nM (active); in [4], 935 nM (active); in [12], 3320 nM (active); in [8], 132 nM (active); in test [9], 1480 nM (active). Moreover, the values for the Potency in test [15] and in test [16] were 372 nM (active) and 935 nM (active), respectively. The Potency result in [11], in test [5], in test [6], in test [7] and in test [18] was “inactive” each time.
`O=C(N[C@@H](COc1ccc2[nH]c(=O)[nH]c2c1)c1ccccc1)c1cccn(Cc2ccc(F)c(F)c2)c1=O`: the outcome in test [1] and in [2] was inactive. The Potency is 20900 nM (active) in test [10]; 18700 nM (active) in test [11]; 18700 nM (active) in [5]; 18700 nM (active) in test [7]; 20900 nM (active) in [18].
Consider `CCC(=O)OC1CCC2C3CCC4=CC(=O)CC[C@@]4(C)C3CC[C@]12C` (stereo not given in full), for which the Potency result in [3], in test [4], in [11], in [5], in test [6] and in [7] was “inactive” each time. The Potency result in test [8], in [9] and in test [16] was “inactive” throughout. Moreover, the Potency in test [10] was 18700 nM (active); in test [15] it was 20900 nM (active).
As to `O=C(Nc1ccncc1)C(=O)c1cn(Cc2ccc(Cl)cc2)c2ccccc12`, the Potency is 16.6 nM (active) in test [3]; 16.6 nM (active) in [10]; 3720 nM (active) in test [4]; 16.6 nM (active) in test [11]; 74.3 nM (active) in test [12]; 41.8 nM (active) in [5]. The Potency was 18.7 nM (active) in test [7]; 14.8 nM (active) in [9]; 16.6 nM (active) in test [14]; 13.2 nM (active) in [15]; 46.9 nM (active) in test [17]; 20.9 nM (active) in [18]. Besides, the Potency in test [19] was 148 nM (active).

(Values after PubChem BioAssay (NCATS).)
